Laboratory results as given in PubChem BioAssay (NCI).
This is part of a sample that, as a whole, favours compounds with a hit. Of some 83,000 tested, about 20% had one in any assay.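 Cells were grown in 96-well plates and exposed to the test compound at a single concentration for 48 hours; results are reported as percent growth, with values below 10 considered active.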 A number with no mark means an inactive call. Calls of active or inactive are those of the source.

Legend:
Test in all cases: NCI-60 one-dose screen, 48 h (100 = growth as untreated, 0 = no growth, -100 = all killed)
Details in all cases: 10 µM unless noted
DU-145 prostate = tested on: DU-145 prostate
K-562 leukemia = tested on: K-562 leukemia
MALME-3M melanoma = tested on: MALME-3M melanoma
MDA-MB-231 breast = tested on: MDA-MB-231 breast
RXF 393 renal = tested on: RXF 393 renal
SF-268 CNS = tested on: SF-268 CNS
SF-295 CNS = tested on: SF-295 CNS
SF-539 CNS = tested on: SF-539 CNS
UACC-257 melanoma = tested on: UACC-257 melanoma
M14 melanoma = tested on: M14 melanoma

Structure (SMILES)	growth (DU-145 prostate)	growth (K-562 leukemia)	growth (MALME-3M melanoma)	growth (MDA-MB-231 breast)	growth (RXF 393 renal)	growth (SF-268 CNS)	growth (SF-295 CNS)	growth (SF-539 CNS)	growth (UACC-257 melanoma)	growth (M14 melanoma)
O=C(c1ccc(-c2nc(CSc3nc4ccccc4s3)no2)cc1)N1CCSCC1	81.9%	36.6%	66.3%	64.6%	110%	77.1%	40.6%	80.3%	35.7%	79.9%
Cc1cccc(N2CCN(CC(O)COc3ccc(Cl)cc3)CC2)c1 (stereo not given)	115%	82.9%	146%	94.5%	107%	105%	82.3%	101%	108%	95.9%
COc1cc(CNS(=O)(=O)c2ccc(C)cc2)ccc1OCc1cn(-c2ccc(F)cc2)nn1	95.9%	65.3%	94.9%	91%	93.2%	91.8%	90.1%	89.3%	89.9%	97.1%
COc1ccc2nc(NC(=O)CSc3nnc4n3S(=O)(=O)c3ccccc3N4C)sc2c1	115%	91.2%	120%	94.5%	-29.4% (active)	95.8%	127%	106%	82.4%	101%
Cc1nc(N2CCOCC2)sc1S(N)(=O)=O	105%	110%	96%	101%	103%	94%	94.1%	98%	97.4%	103%
Cc1ccc2c(n1)C(=O)c1[nH]c3ccccc3c1C2=O	-86.1% (active)	44.9%	-80.4% (active)	32.1%	62.7%	66.3%	0.15% (active)	43%	13.7%	-39.9% (active)
CCN1CCN(c2cc(C(=O)Nc3nc(-c4cc(OC)c(OC)c(OC)c4)cs3)cc(C(F)(F)F)c2)CC1	74.9%	3.83% (active)	69.3%	47%	69.3%	65.1%	83.2%	75.6%	88.6%	42.1%
COC1=CC(c2ccc[nH]2)=N/C1=C\c1[nH]c(C)c(C(=O)OCc2ccccc2)c1C	12.1%	2.63% (active)	-76.7% (active)	-65.1% (active)	-18.1% (active)	0.9% (active)	-79.3% (active)	-63.4% (active)	-57.5% (active)	-73.9% (active)
c1ccc(CNc2c3ccccc3nc3ccccc23)cc1	48.6%	12.3%	37.4%	57.9%	41.9%	62.6%	37.6%	24%	52.7%	32.3%
OCc1cccc(-c2ccc3ncc(-c4nc(NC5CC5)ncc4F)n3c2)c1	2.04% (active)	4.91% (active)	-69% (active)	-15.6% (active)	-44.3% (active)	-24.5% (active)	4.24% (active)	-61.2% (active)	-29.9% (active)	-39.4% (active)
O=c1oc2ccccc2cc1C1=NN=C(SCc2ccccc2)SC1	100%	91.4%	99.3%	101%	109%	97.1%	98.9%	96.5%	110%	95.7%
COc1cccc(CNc2ncnc3c2ncn3C2OC(CO)C(O)C2O)c1O (stereo not given)	0.439% (active)	6.7% (active)	-1.1% (active)	-46% (active)	-13.3% (active)	22.8%	-24.5% (active)	-3.39% (active)	37.6%	18.5%
CCOc1nc(-c2ccccc2)cc2c(O)c(C(=O)NN)[nH]c(=O)c12	120%	134%	112%	99.3%	108%	86.2%	107%	96.9%	103%	98.8%
COc1cc2c(c(OC)c1OC)CCC(c1cccc(C(=O)Nc3cccc(Br)c3)c1)O2 (stereo not given)	85.1%	52.1%	102%	17.6%	78.6%	67.1%	64.5%	99.4%	74.1%	73.9%
COC(=O)c1cc(-c2ccc(OC)cc2)[nH]c1N/N=C/c1c(Cl)cccc1Cl	-26.2% (active)	0.823% (active)	24.7%	7.56% (active)	-44.2% (active)	13.8%	-28.2% (active)	-38.8% (active)	14.2%	-59.3% (active)
COc1ccc(OC)c(-c2c(C#N)c(-c3cccs3)nc3c2c(-c2ccccc2)nn3-c2ccccc2)c1	111%	106%	106%	105%	109%	97.4%	101%	93.5%	105%	105%
Clc1ccc(Sc2cnc(-c3ccccc3)o2)cc1	104%	98.2%	102%	97.2%	115%	93.5%	97.4%	96%	93.6%	107%
C=C(C)[C@@H]1CC[C@]2(C(=O)OC)CC[C@]3(C)[C@H](CC[C@@H]4[C@@]5(C)C/C(=C/NC(N)=S)C(=O)C(C)(C)[C@@H]5CC[C@]43C)[C@@H]12	86.3%	73.6%	119%	98.5%	99.8%	95.8%	99.4%	85.6%	100%	87.9%
CC1(C)CC2=C3C=C[C@@H]4[C@@]5(C)CCC(=O)C(C)(C)[C@@H]5CC[C@@]4(C)[C@]3(C)CC[C@@]2(C(=O)O)CC1=O	97.2%	92.1%	39.1%	75.3%	54.8%	53.3%	75.3%	65.7%	43.2%	46.8%
Oc1c(Cl)cc(Cl)c2ccc(Cn3cc(-c4ccc(C(F)(F)F)cc4)nn3)nc12	48.9%	4.56% (active)	45.5%	86.7%	5.98% (active)	83.9%	104%	69.4%	58.1%	55.5%
CCCCCC(=O)OCC(=O)O[C@@H]1C[C@]2(C(C)C)O[C@@]1(C)[C@@H]1CC[C@@H](C)[C@H]1[C@@H]2OC(=O)/C=C/c1ccccc1	73.4%	42.3%	49.8%	83.6%	-2.83% (active)	54.4%	90.2%	92.3%	87.2%	69.1%

Structure (SMILES)	growth (DU-145 prostate)	growth (K-562 leukemia)	growth (MALME-3M melanoma)	growth (MDA-MB-231 breast)	growth (RXF 393 renal)	growth (SF-268 CNS)	growth (SF-295 CNS)	growth (SF-539 CNS)	growth (UACC-257 melanoma)	growth (M14 melanoma)
CCOC(=O)C1=NN(c2ccccc2)C(=O)/C1=C\N1C(=O)CC(=O)NC1=S	110%	98.2%	97.6%	91.8%	117%	93.9%	103%	100%	105%	93.7%
Cc1ccccc1/C=C1\CN(C(=O)OC(C)(C)C)C/C(=C\c2ccccc2C)C1=O	9.09% (active)	5.76% (active)	73.7%	42.7%	61.1%	2.68% (active)	24.6%	31.2%	74.3%	30.7%
CN1C(=O)N(C)C2Nn3c(s/c(=C\c4ccc(C(F)(F)F)cc4)c3=O)=NC21 (stereo not given)	109%	93.3%	107%	91.7%	95.7%	96.9%	101%	97.3%	111%	110%
COc1ccccc1NC(=O)Cn1cc(CN2CCN(c3ccnc4cc(Cl)ccc34)CC2)nn1	106%	83.8%	106%	82.3%	85.8%	84%	100%	99.3%	106%	106%
COc1ccc(/C=N/NC(=O)CCN2c3ccccc3Sc3ccccc32)cc1	102%	24%	71.7%	76.6%	66.6%	96.7%	68.8%	85.2%	99.8%	65.4%
O=C1c2cccc(NCCN=Cc3cc(O)ccc3O)c2C(=O)c2c(NCCN=Cc3cc(O)ccc3O)cccc21	-68.5% (active)	-94.8% (active)	-24.6% (active)	-41% (active)	-34.2% (active)	-34.9% (active)	-23.6% (active)	-8.67% (active)	57.9%	-4.47% (active)
CCOC(=O)Cn1c(O)c(N=Nc2ccc(S(N)(=O)=O)cc2)c2cc(Br)ccc21	78.7%	65.4%	79.5%	67.6%	43.3%	97.2%	96.8%	16%	96.3%	87.8%
COc1ccc(Cc2cc(-c3ccccc3)nn(Cc3ccccc3)c2=O)cc1OC	73.8%	22.2%	23.4%	43.6%	42.4%	57%	28.8%	63.4%	34.4%	38%
C#CCOc1ccc2ncnc(Nc3cccc(NC(=O)C=C)c3)c2c1	54%	70.6%	73.9%	58.1%	6.44% (active)	55.9%	91.6%	59.2%	69.5%	62.8%
COCCNC(=O)c1ccc(-c2nc3ccc4[nH]ncc4c3c3c2CCCC3)cc1	41.3%	24.9%	30.5%	50.4%	11.8%	32.4%	32.5%	12.2%	71.2%	35.1%
COc1cc(NC(C)CCCNC(C)C)c2ncccc2c1OC (stereo not given)	113%	104%	105%	89%	95%	105%	99.9%	85.6%	107%	97%
N#CC1=C(c2ccc(Cl)cc2)Nc2c(c(-c3ccc(Cl)cc3)nn2-c2ccccc2)C12C(=O)Nc1ccc(Cl)cc12 (stereo not given)	76.6%	24.3%	77%	50.1%	21.3%	38.2%	23.2%	74.2%	63.4%	41.9%
CCOC(=O)c1ccc2[nH]c(O)c(C(=Nc3ccc(N(C)C(=O)CN4CCN(C)CC4)cc3)c3ccccc3)c2c1	-9.05% (active)	-20.8% (active)	-88.9% (active)	-72.3% (active)	-97.7% (active)	7.68% (active)	-6.29% (active)	-91.1% (active)	-55.4% (active)	-78.5% (active)
CCSc1nc(NC)c2cc(-c3ccc(C(F)(F)F)cc3)ccc2n1	105%	105%	96.9%	90.3%	90.5%	103%	102%	103%	106%	96.5%
O=C(Nc1cccc([N+](=O)[O-])c1)c1cc2ccccc2cc1O	10.6%	-9.38% (active)	-23.3% (active)	-43% (active)	5.31% (active)	18.3%	-9.62% (active)	4.44% (active)	-10.1% (active)	19%
CCNc1cc(-c2cccc(OC(F)(F)F)c2)nc2ccc(N3CCCC3)cc12	28.6%	4.34% (active)	-32.2% (active)	15.3%	33.7%	48.8%	23.6%	48.9%	11.1%	7.92% (active)
CC(C)NC1CCC(Nc2ccnc3cc(Cl)ccc23)CC1 (stereo not given)	111%	56.3%	85.4%	76.5%	49.2%	99.6%	96.6%	97.5%	88.6%	93.2%
CCNc1nc(-c2ccc(Cl)c(OC)c2)c(-c2ccnc(NCCCNS(=O)(=O)c3ccc(Cl)cc3)n2)s1	74.3%	32.3%	7.63% (active)	50.9%	70.2%	60.4%	70.3%	86.6%	29.2%	23%
CC1=NN(c2nc(SCC(=O)Nc3nc4ccc(C)cc4s3)nc(-c3ccccc3)c2C#N)C(=O)C1	113%	94.7%	101%	106%	94.9%	97.2%	103%	90.3%	113%	109%
C=C(CNCCc1ccc(O)cc1)[C@@H]1CC[C@]2(CO)CC[C@]3(C)[C@H](CC[C@@H]4[C@@]5(C)CCC(NCCO)C(C)(C)[C@@H]5CC[C@]43C)[C@@H]12 (stereo not given in full)	-31% (active)	-49% (active)	-90.6% (active)	-77.6% (active)	-90.3% (active)	-62.4% (active)	-80.8% (active)	-97.3% (active)	-77.9% (active)	-89.3% (active)
COc1ccc(-c2csc(NC(=O)CSc3nc(-c4ccccc4)cc(=O)[nH]3)n2)cc1	76.1%	42.9%	60.2%	83.5%	86.5%	77.9%	53.3%	78.3%	77.1%	59.1%
